# Data from article PMC7862700, “An all-to-all approach to the identification of sequence-specific readers for epigenetic DNA modifications on cytosine”.
# How the values were obtained:
# Assay in all cases: DAPPL (digital affinity profiling via proximity ligation, sequencing); 10 mM Tris-HCl pH 7.5, 50 mM NaCl, 1 mM DTT, 4% glycerol, room temperature, 30 min; GST-TFs on glutathione beads, 16-mer random dsDNA library, 0.1% formaldehyde crosslink after washing; high values mean tight binding
# Conditions in all cases: protein: recombinant; tags: N-terminal GST; dsDNA, one strand shown
# [1] = biological target: T1, FLI1 (Homo sapiens, UniProt Q01543 1-452)
# T1 sequence: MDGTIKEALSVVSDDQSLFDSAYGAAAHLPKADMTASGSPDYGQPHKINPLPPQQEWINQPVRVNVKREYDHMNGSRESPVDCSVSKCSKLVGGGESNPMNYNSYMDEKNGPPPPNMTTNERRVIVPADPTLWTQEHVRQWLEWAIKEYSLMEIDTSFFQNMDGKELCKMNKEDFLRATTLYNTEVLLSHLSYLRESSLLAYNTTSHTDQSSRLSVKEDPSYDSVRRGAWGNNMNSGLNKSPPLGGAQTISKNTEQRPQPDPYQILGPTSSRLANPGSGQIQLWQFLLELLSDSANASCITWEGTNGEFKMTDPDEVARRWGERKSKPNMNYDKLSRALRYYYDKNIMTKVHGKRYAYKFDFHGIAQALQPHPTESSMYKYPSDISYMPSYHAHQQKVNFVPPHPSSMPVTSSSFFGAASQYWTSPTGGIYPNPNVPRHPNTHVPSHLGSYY
# Method in brief: (§1)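 Yeast served to express human transcription factors as GST fusions, which were then captured on glutathione beads and labelled with DNA barcodes. Pooled with a tag-only sample, they were incubated with 200 nmole of a 16-mer random double-stranded DNA library for 30 min at room temperature in Tris/NaCl/DTT/glycerol buffer, washed, crosslinked with 0.1% formaldehyde, ligated by proximity, amplified by PCR and sequenced. Dividing each hexamer's read frequency for a factor by its frequency for the tag-only sample gives the binding signal.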
# [2] = biological target: T2, GABPA (Homo sapiens, UniProt Q06546 1-454)
# T2 sequence: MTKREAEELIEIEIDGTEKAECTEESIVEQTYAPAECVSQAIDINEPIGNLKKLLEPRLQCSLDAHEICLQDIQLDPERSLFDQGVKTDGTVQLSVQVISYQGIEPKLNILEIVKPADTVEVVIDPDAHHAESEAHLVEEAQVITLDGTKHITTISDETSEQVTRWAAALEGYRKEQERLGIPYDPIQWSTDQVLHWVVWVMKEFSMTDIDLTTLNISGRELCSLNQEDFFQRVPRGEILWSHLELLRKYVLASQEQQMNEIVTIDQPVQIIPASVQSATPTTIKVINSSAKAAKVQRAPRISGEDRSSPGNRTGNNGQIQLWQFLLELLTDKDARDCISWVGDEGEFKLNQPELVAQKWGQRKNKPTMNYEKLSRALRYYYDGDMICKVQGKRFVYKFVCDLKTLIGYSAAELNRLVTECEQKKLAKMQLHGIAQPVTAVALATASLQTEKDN
# Method in brief: as §1
# [3] = biological target: T3, ERG (Homo sapiens, UniProt P11308 1-479)
# T3 sequence: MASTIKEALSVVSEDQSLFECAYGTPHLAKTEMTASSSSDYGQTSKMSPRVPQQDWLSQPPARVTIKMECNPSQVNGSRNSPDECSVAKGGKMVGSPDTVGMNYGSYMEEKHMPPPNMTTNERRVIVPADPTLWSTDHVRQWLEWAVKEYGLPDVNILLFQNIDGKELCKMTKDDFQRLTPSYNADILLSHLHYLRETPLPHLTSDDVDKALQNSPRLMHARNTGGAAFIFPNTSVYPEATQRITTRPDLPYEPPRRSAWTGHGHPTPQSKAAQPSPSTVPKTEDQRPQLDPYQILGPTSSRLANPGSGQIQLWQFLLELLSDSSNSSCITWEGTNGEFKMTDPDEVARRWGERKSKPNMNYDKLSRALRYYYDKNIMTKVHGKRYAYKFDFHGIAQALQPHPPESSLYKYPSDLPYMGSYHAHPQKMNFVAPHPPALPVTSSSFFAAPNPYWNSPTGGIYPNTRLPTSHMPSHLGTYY
# Method in brief: as §1
# [4] = biological target: ELF1 (Homo sapiens, UniProt P32519 1-619)
# Sequence of ELF1 (P32519 whole entry): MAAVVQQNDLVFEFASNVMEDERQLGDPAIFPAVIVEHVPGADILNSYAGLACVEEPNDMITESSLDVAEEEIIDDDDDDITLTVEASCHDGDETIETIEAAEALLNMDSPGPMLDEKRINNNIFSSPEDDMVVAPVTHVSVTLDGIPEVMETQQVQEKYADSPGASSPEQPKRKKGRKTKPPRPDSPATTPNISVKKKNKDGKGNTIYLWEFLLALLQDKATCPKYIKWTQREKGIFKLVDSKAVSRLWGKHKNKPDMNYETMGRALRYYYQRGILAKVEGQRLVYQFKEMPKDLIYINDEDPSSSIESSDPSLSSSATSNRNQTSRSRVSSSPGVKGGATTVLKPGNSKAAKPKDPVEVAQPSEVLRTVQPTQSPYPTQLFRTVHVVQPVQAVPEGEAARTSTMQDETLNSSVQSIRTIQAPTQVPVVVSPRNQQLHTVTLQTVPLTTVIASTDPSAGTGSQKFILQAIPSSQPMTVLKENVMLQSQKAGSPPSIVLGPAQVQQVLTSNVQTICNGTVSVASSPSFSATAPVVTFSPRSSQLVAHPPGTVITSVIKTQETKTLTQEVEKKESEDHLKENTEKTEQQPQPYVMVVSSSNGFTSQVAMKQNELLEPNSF
# Method in brief: as §1
# [5] = biological target: T4, EHF (Homo sapiens, UniProt Q9NZC4 1-300)
# T4 sequence: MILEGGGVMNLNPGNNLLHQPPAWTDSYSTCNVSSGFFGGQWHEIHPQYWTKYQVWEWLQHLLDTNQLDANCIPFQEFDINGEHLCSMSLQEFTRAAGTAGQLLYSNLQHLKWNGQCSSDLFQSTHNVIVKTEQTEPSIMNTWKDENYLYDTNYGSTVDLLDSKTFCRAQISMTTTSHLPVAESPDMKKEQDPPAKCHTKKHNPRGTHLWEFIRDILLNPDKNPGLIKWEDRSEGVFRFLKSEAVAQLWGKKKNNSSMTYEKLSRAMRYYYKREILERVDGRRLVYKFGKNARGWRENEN
# Method in brief: as §1
# [6] = biological target: T5, SPIC (Homo sapiens, UniProt Q8N5J4 1-248)
# T5 sequence: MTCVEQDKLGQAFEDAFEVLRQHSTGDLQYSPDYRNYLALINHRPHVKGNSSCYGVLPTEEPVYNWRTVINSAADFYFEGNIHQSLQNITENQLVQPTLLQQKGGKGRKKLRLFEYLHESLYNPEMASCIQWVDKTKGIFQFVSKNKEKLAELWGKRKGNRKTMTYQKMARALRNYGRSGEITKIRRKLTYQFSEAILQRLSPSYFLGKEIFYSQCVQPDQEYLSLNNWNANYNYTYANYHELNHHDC
# Method in brief: as §1
# [7] = biological target: ETV1 (Homo sapiens, UniProt P50549 1-477)
# Sequence of ETV1 (P50549 whole entry): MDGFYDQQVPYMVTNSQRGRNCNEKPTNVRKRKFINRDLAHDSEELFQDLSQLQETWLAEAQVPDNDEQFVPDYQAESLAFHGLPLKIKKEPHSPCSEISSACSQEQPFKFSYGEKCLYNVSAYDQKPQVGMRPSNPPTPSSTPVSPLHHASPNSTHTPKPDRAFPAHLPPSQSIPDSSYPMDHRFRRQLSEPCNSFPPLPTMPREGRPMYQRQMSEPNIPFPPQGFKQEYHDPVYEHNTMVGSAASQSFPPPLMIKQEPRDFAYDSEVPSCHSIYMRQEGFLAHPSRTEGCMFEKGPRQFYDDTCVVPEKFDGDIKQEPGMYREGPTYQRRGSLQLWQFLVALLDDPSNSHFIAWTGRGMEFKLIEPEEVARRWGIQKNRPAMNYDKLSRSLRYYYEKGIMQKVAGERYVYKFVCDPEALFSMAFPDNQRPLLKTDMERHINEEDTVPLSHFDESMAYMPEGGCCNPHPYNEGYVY
# Method in brief: as §1
# [8] = biological target: T6, ERF (Homo sapiens, UniProt P50548 1-548)
# T6 sequence: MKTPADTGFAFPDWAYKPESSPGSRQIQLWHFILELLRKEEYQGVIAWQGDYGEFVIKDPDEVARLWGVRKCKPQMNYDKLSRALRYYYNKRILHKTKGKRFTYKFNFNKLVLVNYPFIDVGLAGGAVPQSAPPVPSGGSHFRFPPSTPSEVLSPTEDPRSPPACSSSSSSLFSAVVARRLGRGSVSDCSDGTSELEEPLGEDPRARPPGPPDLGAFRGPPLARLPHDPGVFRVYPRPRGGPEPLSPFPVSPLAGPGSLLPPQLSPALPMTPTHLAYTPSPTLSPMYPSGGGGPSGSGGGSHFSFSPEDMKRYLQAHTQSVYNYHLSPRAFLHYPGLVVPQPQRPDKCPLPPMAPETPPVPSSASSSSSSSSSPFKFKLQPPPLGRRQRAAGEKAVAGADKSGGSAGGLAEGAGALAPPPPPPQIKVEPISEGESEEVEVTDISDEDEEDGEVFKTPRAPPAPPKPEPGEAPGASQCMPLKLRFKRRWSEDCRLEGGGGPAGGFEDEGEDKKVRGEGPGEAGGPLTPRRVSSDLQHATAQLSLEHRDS
# Method in brief: as §1
# [9] = biological target: T7, ETV3L (Homo sapiens, UniProt Q6ZN32 1-361)
# T7 sequence: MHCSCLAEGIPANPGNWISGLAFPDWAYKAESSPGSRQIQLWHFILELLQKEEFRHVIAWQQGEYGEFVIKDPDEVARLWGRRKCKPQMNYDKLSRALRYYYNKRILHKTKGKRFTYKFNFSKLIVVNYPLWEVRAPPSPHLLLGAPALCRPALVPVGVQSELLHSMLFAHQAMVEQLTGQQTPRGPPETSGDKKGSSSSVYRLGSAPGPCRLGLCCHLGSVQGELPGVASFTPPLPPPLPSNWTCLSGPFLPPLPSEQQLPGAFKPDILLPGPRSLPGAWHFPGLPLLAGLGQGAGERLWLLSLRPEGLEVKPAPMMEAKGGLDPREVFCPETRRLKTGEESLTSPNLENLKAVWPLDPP
# Method in brief: as §1
# [10] = biological target: T8, ETS2 (Homo sapiens, UniProt P15036 1-469)
# T8 sequence: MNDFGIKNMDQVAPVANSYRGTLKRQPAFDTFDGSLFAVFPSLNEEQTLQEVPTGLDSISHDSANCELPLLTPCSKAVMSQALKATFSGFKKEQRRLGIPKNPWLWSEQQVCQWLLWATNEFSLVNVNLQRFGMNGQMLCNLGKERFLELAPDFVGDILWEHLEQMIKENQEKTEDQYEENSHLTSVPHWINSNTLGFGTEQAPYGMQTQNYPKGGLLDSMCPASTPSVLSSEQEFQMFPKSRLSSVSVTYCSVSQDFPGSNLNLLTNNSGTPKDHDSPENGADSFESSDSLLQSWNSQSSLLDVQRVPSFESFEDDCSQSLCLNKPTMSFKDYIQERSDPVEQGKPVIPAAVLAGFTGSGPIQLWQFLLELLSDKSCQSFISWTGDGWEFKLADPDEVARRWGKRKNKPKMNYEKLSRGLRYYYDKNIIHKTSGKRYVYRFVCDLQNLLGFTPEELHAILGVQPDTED
# Method in brief: as §1
# [11] = biological target: T9, ETV7 (Homo sapiens, UniProt Q9Y603 1-341)
# T9 sequence: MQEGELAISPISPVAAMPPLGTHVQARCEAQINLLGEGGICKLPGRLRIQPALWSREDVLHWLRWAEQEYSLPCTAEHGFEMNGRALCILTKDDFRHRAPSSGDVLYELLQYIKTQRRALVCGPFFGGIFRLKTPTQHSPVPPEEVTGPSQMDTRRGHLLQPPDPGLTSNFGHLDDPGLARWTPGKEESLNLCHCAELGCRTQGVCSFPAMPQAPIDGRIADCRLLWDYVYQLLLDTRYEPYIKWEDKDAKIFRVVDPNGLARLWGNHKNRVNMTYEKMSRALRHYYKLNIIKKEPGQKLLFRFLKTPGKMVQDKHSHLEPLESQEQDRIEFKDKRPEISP
# Method in brief: as §1
sequence,measurement,setting,value
TAGACT,binding signal,[1],"1.03 fold enrichment (6-mer frequency, TF over GST control)"
same,binding signal,[2],"1.02 fold enrichment (6-mer frequency, TF over GST control)"
same,binding signal,[3],"1.05 fold enrichment (6-mer frequency, TF over GST control)"
same,binding signal,[4],"1.09 fold enrichment (6-mer frequency, TF over GST control)"
same,binding signal,[5],"1.04 fold enrichment (6-mer frequency, TF over GST control)"
same,binding signal,[6],"1.03 fold enrichment (6-mer frequency, TF over GST control)"
same,binding signal,[7],"1.02 fold enrichment (6-mer frequency, TF over GST control)"
same,binding signal,[8],"1.07 fold enrichment (6-mer frequency, TF over GST control)"
same,binding signal,[9],"1 fold enrichment (6-mer frequency, TF over GST control)"
same,binding signal,[10],"1.02 fold enrichment (6-mer frequency, TF over GST control)"
same,binding signal,[11],"1.05 fold enrichment (6-mer frequency, TF over GST control)"
